Test results reported in the supplement of paper PMC6555819.

What follows are sequences tested on VDR:RXRa (NR concentration 270 nM, RXRa partner concentration 90 nM) (assay: PBM binding z-score (relative to random genomic background probes); higher = stronger binding; sequences stand for … in GC…GCGATTGACAGCGTAGAATGAAGG).
Description: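 Protein-binding microarray (Agilent 4x180K custom design, double-stranded 60-nt probes: 5' GC cap, 34-nt variable region, 24-nt constant primer region; full probe sequence given). Purified or IVT nuclear receptor:RXRα heterodimers (3:1 NR:RXRα, mostly 270:90 nM) or homodimers were incubated for 1 h in PBS with 2% milk and no ligand, then detected with Alexa488 antibodies. Fluorescence from o1-orientation probes (~5 replicates averaged) was converted to z-scores against 500 random hg19 background probes. Variable regions are seed direct-repeat (DR0–DR5) sites, all their single-nucleotide variants and half-site ablations.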

**Q.** Which PBM binding z-score does the source give for TCTCGGAAGACACGAAAGGTCAGAGCTCGACATC here?
**A.** The PBM binding z-score was 2.55.

**Q.** TGAATGAGGTTAAAAGATCAGGGAACGTTGCAAA was tested. Which PBM binding z-score did it give?
**A.** The PBM binding z-score was 1.45.

**Q.** For ACTATTAGTTGAGACCAGGGCAACCGATAGGTTG, which PBM binding z-score is on record?
**A.** Its PBM binding z-score is -0.036.

**Q.** CTTTACGGGTCACTCCAGGTTATAGCATCGGAGT was tested. Which PBM binding z-score did it give?
**A.** Its PBM binding z-score is 4.46.

**Q.** How did the PBM binding z-score turn out when TAGCCTAGGTCACGCGGGCCAGTATAGTGTCGGC was run?
**A.** The PBM binding z-score was 3.35.

**Q.** TCAGACGGGTGAAGGTAACTCAGGTACGCAGTCG was tested. Which PBM binding z-score did it give?
**A.** The PBM binding z-score was 0.218.

**Q.** How did the PBM binding z-score turn out when CCAGACAGGTGAAAGGTAACTCAGTCTGGTACGC was run?
**A.** Its PBM binding z-score is 0.989.

**Q.** Which PBM binding z-score does the source give for ACTAGCACGCCAAGGGTCACTCAAGATTAGTCCG here?
**A.** The PBM binding z-score was 2.97.

**Q.** With CAAACTAGGTCAAAGTTCAAAGTCGAGCCAACCA as the sequence, how does the PBM binding z-score read?
**A.** The PBM binding z-score was 6.12.

**Q.** With AGAATGAGGTTATACGTAGATCAGGTAAGAAAGT as the sequence, how does the PBM binding z-score read?
**A.** Its PBM binding z-score is 1.58.

**Q.** For GCTAGCAGGCCATTTGGGGCACTCAATGACGGGC, which PBM binding z-score is on record?
**A.** Its PBM binding z-score is -0.555.

**Q.** TCTTGTAGATCAACAGGAGGTTACGAAAGATCGA was tested. Which PBM binding z-score did it give?
**A.** Its PBM binding z-score is 0.945.

**Q.** Which PBM binding z-score does the source give for TCTTGTAGATCAATAGAGGTTAGGAAAGTGCGCT here?
**A.** The PBM binding z-score was 1.05.

**Q.** For AGTCAAAGTTCAGGACGAGGTAACGGAAAGCACG, which PBM binding z-score is on record?
**A.** Its PBM binding z-score is 2.86.

**Q.** Which PBM binding z-score does the source give for ATACCAAGGTGATAGTGAGGTCGTTGATACTAAC here?
**A.** The PBM binding z-score was 3.69.

**Q.** Which PBM binding z-score does the source give for CCTCGGAGGACAGGAGGTCAGAGCTGTCCGCTTT here?
**A.** Its PBM binding z-score is 1.47.

**Q.** AATACAGGGTCACTAGGGCAGAGTAGGTACGAAT was tested. Which PBM binding z-score did it give?
**A.** Its PBM binding z-score is 4.5.

**Q.** With ATATGTAAGTTAAGGGTCATTCAGGTTGGTTCGC as the sequence, how does the PBM binding z-score read?
**A.** The PBM binding z-score was 5.46.

**Q.** Which PBM binding z-score does the source give for CCTTACGGGTCACGAGGTTATAGCGCGACGAGCG here?
**A.** Its PBM binding z-score is 4.99.

**Q.** Which PBM binding z-score does the source give for ATCGAAAGTTCGAGGTGAGTATAGAGAAAGGGAA here?
**A.** The PBM binding z-score was 1.16.

**Q.** How did the PBM binding z-score turn out when CCAGACAGGTGATAAGGTAACTCAGCCTCGATTA was run?
**A.** The PBM binding z-score was -0.000379.

**Q.** CCTCGGAGGACAACAGGAGGTCAGAGCGGCCAGA was tested. Which PBM binding z-score did it give?
**A.** Its PBM binding z-score is 2.92.

**Q.** CAAACTAGGTCACATAGGTCAAAGTCCGTGCGTA was tested. Which PBM binding z-score did it give?
**A.** Its PBM binding z-score is 6.27.

**Q.** With ATCGCTAGGTAAAGTTCAGTGAAAGATCGATAGA as the sequence, how does the PBM binding z-score read?
**A.** Its PBM binding z-score is 0.735.

**Q.** TCATATAGGTAAATGCTAGGGGAAAGTCCGATCT was tested. Which PBM binding z-score did it give?
**A.** The PBM binding z-score was 0.846.

**Q.** With GCTCTGAGGACAAGGTCAGAGCTTTGTCCGTAGA as the sequence, how does the PBM binding z-score read?
**A.** Its PBM binding z-score is 1.68.

**Q.** CAGCCTAGGGCAGGGCCAGTATAGGAGGAACGTT was tested. Which PBM binding z-score did it give?
**A.** Its PBM binding z-score is -0.885.

**Q.** GCAGACAGGTGAAACGCAGTTAACTCAGGGTGGC was tested. Which PBM binding z-score did it give?
**A.** The PBM binding z-score was -0.561.

**Q.** With TCTTGTAGATCAGCAGCTTAAGAAAGCTGGCCAA as the sequence, how does the PBM binding z-score read?
**A.** Its PBM binding z-score is -0.232.

**Q.** Which PBM binding z-score does the source give for TCTGCGAGGTCAGTTGGTCAGCTAACGAGCTGCC here?
**A.** The PBM binding z-score was 3.43.

**Q.** With ATTATTAGTTGACTTAGGGCAACCGATACGACGC as the sequence, how does the PBM binding z-score read?
**A.** The PBM binding z-score was 0.926.

**Q.** Which PBM binding z-score does the source give for TCTAGCAGGCCAGAGGGTCAATCAAGAGGTACGG here?
**A.** Its PBM binding z-score is 1.6.

**Q.** How did the PBM binding z-score turn out when ATCGAAAGCTCGACGAGGTGAGTATACACCGTTT was run?
**A.** The PBM binding z-score was -0.25.

**Q.** With CCTACTGGGCCAAAGGTCATCGATTCCAATGCTC as the sequence, how does the PBM binding z-score read?
**A.** Its PBM binding z-score is 4.53.

**Q.** Which PBM binding z-score does the source give for CCTTACGGGTCACTCCAGGTTAAAGCATCGGAGT here?
**A.** Its PBM binding z-score is 4.34.

**Q.** For CGAACTAGGTCATCCAGGACAGTGATTACATTGA, which PBM binding z-score is on record?
**A.** Its PBM binding z-score is 4.57.

**Q.** With CCGAGTAGGTTTTGGGGCATTCAGGCAACGGTGA as the sequence, how does the PBM binding z-score read?
**A.** Its PBM binding z-score is -0.239.

**Q.** With GCCGACAGGTGAAACGCAGGTAACTCAGGGTGGC as the sequence, how does the PBM binding z-score read?
**A.** Its PBM binding z-score is -0.543.

**Q.** For ATCGAAAGGTCGATGAGGTGAGTATACACCGTTT, which PBM binding z-score is on record?
**A.** Its PBM binding z-score is 5.2.

**Q.** How did the PBM binding z-score turn out when TCTAGCAGGCCAGAGGGTCACTCAGGAGGTACGG was run?
**A.** Its PBM binding z-score is 1.56.
